This note sets out measurements from PubChem BioAssay AID1508622 (National Center for Advancing Translational Sciences (NCATS), 2021).

The source made the active and inactive calls. Entries that show only a call come without a potency. The call rests on the fitted dose curve; in most records, active means well fitted activation curve with a large enough effect; inconclusive means small, poorly fitted or top-dose-only effect; inactive means no such curve, though single readings can be large or run the other way.
Potency means the concentration at half of the fitted maximal effect.

The assay in a line: Confirmatory qHTS for Identification of Small Molecule Activators of Huntingtin-Antisense Promoter Activity. To be noted: HEK293 HTT-AS promoter firefly luciferase reporter, 24 h; series mostly up to 57.5 µM. An outline of the steps: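 2,500 luciferase reporter HEK293 cells/well; 24 h culture; cpds up to 57.5 uM final, PTC124 50 uM ctrl; 24 h, 37C; Dual-Glo FLuc reagent, 10 min RT; lum. Norm.: vehicle 0%, zero RLU -100%.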
On the technique in general: qHTS replaces the single test concentration by a dilution series.
With `FC(F)(F)c1cccc(Nc2c3c(nc4ccc(Cl)cc24)CCC3)c1`, the Potency entry is “inactive”.
Next, `COc1ccc(NS(=O)(=O)c2ccc3c(c2)CCCN3C(=O)C2CCC2)cc1OC`: “inactive”; `O=C(Nc1cc(Cl)cc(Cl)c1)c1ccc(F)c(S(=O)(=O)N2CCCC2)c1`: “inactive”.
For `COc1ccccc1CNS(=O)(=O)c1ccc2c(c1)CC(C)N2C(=O)C1CCC1` (stereo not given), the Potency entry was “inactive”.
Turning to `Cc1cc(NC(=O)CN(C)S(=O)(=O)c2ccc3c(c2)CCC(=O)N3)ccc1Br`, the Potency result is “inactive”.
Regarding `Cc1ccc(C)c(N2CCN(CCCNC(=O)c3cnn(-c4ccccc4Cl)c3C3CCN(C(=O)OC(C)(C)C)CC3)CC2)c1`, the Potency entry was “inactive”.
For `Cc1noc(/C=C/c2ccccc2F)c1S(=O)(=O)N1CCC(C(=O)Nc2ccc(C#N)cc2)CC1`, the Potency result was “inactive”.
With `COc1ccc(NS(=O)(=O)c2ccc3c(c2)CC(C)N3C(=O)C2CCC2)cc1OC` (stereo not given), the Potency entry was “inactive”.
Next, `CCOC(=O)c1cccc(NC(=O)CCn2c(-c3ccc(F)cc3)cc(C(=O)OCC)c2C)c1`: “inactive”; `COc1ccc(C(=O)Nc2ccc(S(=O)(=O)N(Cc3ccccc3)c3ccccc3)cc2)cc1`: “inactive”; `COc1cccc(CNC(=O)c2cc3c(-c4ccccc4F)nn(C)c3s2)c1`: “inactive”.
For the compound `Cc1ccc(-c2cn3nc(N4CCCC(C(=O)Nc5ccc(F)cc5)C4)sc3n2)cc1` (stereo not given), the Potency entry is “inactive”.
For the compound `O=S(=O)(c1ccc(-c2csc(=Nc3ccc(OC(F)(F)Cl)cc3)n2CCCO)cc1)N1CCCC1`, the Potency result was “inactive”.
Take `O=C(NCCn1cc(SCc2ccccc2)c2ccccc21)c1cccs1`: the Potency result was “inactive”.
For `CCN(Cc1ccccc1)C(=O)c1cc(-c2ccccc2)n[nH]1`, the Potency is 953 nM (active).
